Data reported in PubChem BioAssay AID743315 (Broad Institute, 2014).
Measured potencies and affinities stand elsewhere. The source made the active and inactive calls.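 How the source made its calls: active means cell killing, with a fitted active concentration at or below twice the top valid dose tested; inconclusive means flat curve with moderate cell loss, or an unreliable fit; inactive means effect in the rising direction, plus the rest.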

test: HEK293T cell cytotoxicity, dose response, cytotoxicity control, plate reader, dry powder, set 10 (AID 743315); conditions: HEK293T viability, CellTiter-Glo ATP luminescence, 72 h; series mostly up to 26 µM; activity change, negative = cytotoxicity: at the top concentration

Row | SMILES | activity change, negative = cytotoxicity | outcome
1 | Cc1ccc(C(C)C)c(OCCn2c(=S)[nH]c3cccc(Cl)c32)c1 | 5.65% [at 12 µM] (inactive) | –
2 | COc1ccc(OCCn2c(=S)[nH]c3ccccc32)cc1 | 22.4% (inactive) | –
3 | Cc1ccc(C(C)C)c(OCCn2c(=S)[nH]c3ccccc32)c1 | – | inactive
4 | S=c1[nH]c2ccccc2n1CCOc1ccccc1 | -4.59% (inactive) | –
